# In the antibiotic and cytotoxicity screens of Wong et al. (2023):
# Among all 39,000 compounds or so, about 3,300 (8.5%) were called active. For the sample, actives were picked, then their nearest neighbours and some compounds at random.
# Tested on: HepG2
# Experiment: cytotoxicity call (relative viability < 0.9)
# Conditions: 10 µM
row,Structure (SMILES),cytotoxicity call
1,C[C@H](CO)N1C[C@H](C)[C@H](CN(C)Cc2ccc(-c3ccccc3)cc2)Oc2ccc(NC(=O)Cc3ccccc3)cc2CC1=O,inactive
2,C[C@@H]1CCCCO[C@H](CN(C)Cc2ccc(C(=O)O)cc2)[C@H](C)CN([C@H](C)CO)C(=O)c2cc(NS(=O)(=O)c3cccs3)ccc2O1,inactive
3,COc1ccc(NC(=O)Nc2ccc3c(c2)C(=O)N([C@H](C)CO)C[C@@H](C)[C@H](CN(C)CC2CCCCC2)OCCCC[C@@H](C)O3)cc1,active
4,C[C@@H]1CCCCO[C@H](CN(C)S(C)(=O)=O)[C@@H](C)CN([C@H](C)CO)C(=O)c2cc(NC(=O)c3ccncc3)ccc2O1,inactive
5,C[C@@H]1CCCCO[C@H](CN(C)Cc2ccc3c(c2)OCO3)[C@H](C)CN([C@@H](C)CO)C(=O)c2cc(NC(=O)C3CCCCC3)ccc2O1,active
6,C[C@H]1CCCCO[C@H](CN(C)S(=O)(=O)c2cccs2)[C@@H](C)CN([C@@H](C)CO)C(=O)c2cc(NS(C)(=O)=O)ccc2O1,inactive
7,CC(C)[Si]1(C(C)C)O[C@@H](c2ccccc2)c2cc(C3CC3)nc(-c3ccc(Oc4ccccc4)cc3)c21,inactive
8,C[C@H](CO)N1C[C@H](C)[C@@H](CN(C)S(=O)(=O)c2ccccc2)Oc2ccc(NS(=O)(=O)c3ccccc3)cc2C1=O,inactive
9,Cc1noc(C)c1NC(=O)Nc1ccc2c(c1)C(=O)N([C@@H](C)CO)C[C@H](C)[C@@H](CN(C)C(=O)Cc1ccccc1)OCCCC[C@H](C)O2,inactive
10,C[C@H]1CNC(=O)[C@@H](CC(=O)N(CCOC(=O)NCCCCCC(=O)NO)Cc2ccccc2)C/C=C/CC[C@H](NC(=O)OC(C)(C)C)C(=O)O1,inactive
11,COc1ccc(NC(=O)Nc2cccc3c2O[C@H](CN(C)Cc2ccc(C(=O)Nc4ccccc4N)cc2)[C@H](C)CN([C@@H](C)CO)C3=O)cc1,inactive
12,CN1CCN(C(=O)C[C@@H]2C=C[C@@H](NC(=O)Nc3ccccc3F)[C@@H](CO)O2)CC1,inactive
13,CCN1CCN(CC(=O)Nc2ccc(-c3cccc4c(=O)cc(N5CCOCC5)oc34)c3sc4ccccc4c23)CC1,active
14,Nc1ccn([C@@H]2O[C@H](CO)[C@@H](O)[C@@H]2O)c(=O)n1,inactive
15,CC(=O)OC[C@@H](OC(C)=O)[C@H](OC(C)=O)[C@H](OC(C)=O)[C@H](OC(C)=O)[C@@H](COC(C)=O)OC(C)=O,inactive
16,COc1ccc(NC(=O)N(C)C[C@H]2OCCCC[C@H](C)Oc3ccc(NC(=O)Nc4ccc5c(c4)OCO5)cc3C(=O)N([C@H](C)CO)C[C@@H]2C)cc1,inactive
17,COC(=O)[C@@H](N)c1cccc(Cl)c1,inactive
18,C[C@@H]1CN([C@@H](C)CO)S(=O)(=O)c2ccc(C3=CCCC3)cc2O[C@@H]1CN(C)C(=O)c1cnccn1,inactive
19,O=C1C=CC(=O)N1,active
20,C[C@@H]1CCCCO[C@H](CN(C)S(=O)(=O)c2ccc(Cl)cc2)[C@@H](C)CN([C@@H](C)CO)C(=O)c2cc(NC(=O)Nc3ccc4c(c3)OCO4)ccc2O1,inactive
21,C[C@H]1CN([C@@H](C)CO)C(=O)c2cccc(NC(=O)Nc3ccc4c(c3)OCO4)c2O[C@@H]1CN(C)Cc1ccc(C(=O)Nc2ccccc2N)cc1,inactive
22,C[C@H](CO)N1C[C@H](C)[C@H](CN(C)C(=O)C2CCCCC2)OCCCC[C@H](C)Oc2ccc(NC(=O)c3ccccc3)cc2C1=O,inactive
23,C[C@H](CO)N1C[C@H](C)[C@@H](CN(C)Cc2ccc(C(F)(F)F)cc2)Oc2ccc(NC(=O)Nc3ccc(C(F)(F)F)cc3)cc2CC1=O,active
24,CO[C@@H]1CN(C)C(=O)c2cc(NS(=O)(=O)CC(F)(F)F)ccc2OC[C@H](C)N(Cc2cccnc2)C[C@@H]1C,inactive
25,C[C@H](CO)N1C[C@H](C)[C@@H](CN(C)C(=O)Nc2ccc(C(F)(F)F)cc2)Oc2ccc(NC(=O)Cc3cn(C)c4ccccc34)cc2C1=O,inactive
